PMC7819943, “Rice protein-binding microarrays: a tool to detect cis-acting elements near promoter regions in rice”
The full ranking holds about 35,000 sequences; the median of “fluorescence intensity (a.u.)” is about 10,000, and the highest 2% start at about 52,000. This excerpt belongs to a sample that is enriched for the highest values.

Target: T1, OsWOX13 (Oryza sativa, UniProt Q5QMM3 1-267)
T1 sequence: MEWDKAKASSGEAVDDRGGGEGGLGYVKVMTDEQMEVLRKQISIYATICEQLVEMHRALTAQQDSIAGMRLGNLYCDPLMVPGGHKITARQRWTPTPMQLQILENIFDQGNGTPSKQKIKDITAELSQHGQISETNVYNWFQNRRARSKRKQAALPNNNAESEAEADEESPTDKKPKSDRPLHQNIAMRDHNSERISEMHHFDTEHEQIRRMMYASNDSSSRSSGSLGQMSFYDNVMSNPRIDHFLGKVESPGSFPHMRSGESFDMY
Assay: protein-binding microarray (RPBM); PBS, 2% BSA, 51.3 ng/ul salmon testes DNA, 50 uM zinc acetate, 200 nM TF, 25 C, 1 h; high values mean tight binding
Conditions: protein: recombinant; tags: N-terminal polyhistidine and DsRed monomer fusion (pET32a); label: CyDye5-dUTP incorporated in the synthesized complementary strand; 3' TTTTT single-stranded linker to array surface; dsDNA, one strand shown
Summary of the method: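 The binding signal is fluorescence intensity per array feature (arbitrary units). Readings came from an Axon 4000B scanner after a washed, 2% BSA-blocked, double-stranded custom Agilent array had been incubated for 1 h at 25 °C with 200 nM protein and 50 µM zinc acetate. The protein was a Ni–NTA-purified transcription factor fused N-terminally to polyhistidine and DsRed, expressed in E. coli BL21-CodonPlus.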

Which binding signal does the source give for “CCTAATTAATCCATAGCACATGTTTACTGTAGCGTCACATCGGAGTCACCTAGTGCAG” here?
The binding signal was 12400 fluorescence intensity (a.u.).

With “TATTAATTGGATAAAGTCATCTATATTAATGTGGATAATACGGAGTCACCTAGTGCAG” as the sequence, how does the binding signal read?
The binding signal was 17600 fluorescence intensity (a.u.).

With “GTATTGTGATTTGTGAATCAGTGAATATGTGAATGTGATTCGGAGTCACCTAGTGCAG” as the sequence, how does the binding signal read?
Its binding signal is 13200 fluorescence intensity (a.u.).

How did the binding signal turn out when “ATAATTGGTAAAGATGGATTCAAAATATTATTAATAATTGCGGAGTCACCTAGTGCAG” was run?
The binding signal was 26200 fluorescence intensity (a.u.).

With “CCTGGCTGATCGATAATTAATCCGTCCTCGCCGTCGCCATCGGAGTCACCTAGTGCAG” as the sequence, how does the binding signal read?
The binding signal was 15400 fluorescence intensity (a.u.).

With “GAGTACAGATGAAATTTGTAGAAATTGGAATGGTCATGTACGGAGTCACCTAGTGCAG” as the sequence, how does the binding signal read?
The binding signal was 3810 fluorescence intensity (a.u.).

For “GTGGCATTTAGGTAATTAATTTAGTTTTATTTGTTACCTGCGGAGTCACCTAGTGCAG”, which binding signal is on record?
The binding signal was 10200 fluorescence intensity (a.u.).

With “CATCCTCATTAACGGCAGATTAATACTATTTAGTCCATCTCGGAGTCACCTAGTGCAG” as the sequence, how does the binding signal read?
Its binding signal is 3220 fluorescence intensity (a.u.).

Which binding signal does the source give for “CTCCACTAATTACTCCACCCAACCATTGGATTCAATGGGCCGGAGTCACCTAGTGCAG” here?
The binding signal was 21700 fluorescence intensity (a.u.).

How did the binding signal turn out when “TTATTAATTGATAAAATATAGAAATATTGATTTATTGTTTCGGAGTCACCTAGTGCAG” was run?
The binding signal was 52500 fluorescence intensity (a.u.).

How did the binding signal turn out when “ATGTTAATGCAAAATAAATTAAATACATAGCAAGGTACTACGGAGTCACCTAGTGCAG” was run?
The binding signal was 11200 fluorescence intensity (a.u.).

How did the binding signal turn out when “GAGATTGATTGCATATCAGAAGTAAATGATTTCAACAGATCGGAGTCACCTAGTGCAG” was run?
Its binding signal is 54400 fluorescence intensity (a.u.).

How did the binding signal turn out when “CTAGATTGATCGAAATCCGTCAAGTTCATGAACCGTTAAGCGGAGTCACCTAGTGCAG” was run?
Its binding signal is 54400 fluorescence intensity (a.u.).

“GTTGATGGGCAGCTTAATTACGGCCCGCCTGTTTAGCCAACGGAGTCACCTAGTGCAG” was tested. Which binding signal did it give?
Its binding signal is 17500 fluorescence intensity (a.u.).

Which binding signal does the source give for “TTGGAGATGATTGATTGGAAATCTTCTTCCAGTCTCCTCTCGGAGTCACCTAGTGCAG” here?
Its binding signal is 61700 fluorescence intensity (a.u.).

How did the binding signal turn out when “TTTAACATTTCCCCTTATAATTTTACCAAATCACTATGTTCGGAGTCACCTAGTGCAG” was run?
The binding signal was 4600 fluorescence intensity (a.u.).

For “CTGGAATGAGTGGTGGTTGATTGTTTAGTGTTTACTGTTCCGGAGTCACCTAGTGCAG”, which binding signal is on record?
The binding signal was 18500 fluorescence intensity (a.u.).

Which binding signal does the source give for “ACTAATTATAAATCAGAACGATTTATTAACTACTCAATAACGGAGTCACCTAGTGCAG” here?
The binding signal was 24400 fluorescence intensity (a.u.).

For “AGGCACGGATTGATGCATTAATTTGGTTGCAATGTAGATGCGGAGTCACCTAGTGCAG”, which binding signal is on record?
Its binding signal is 37500 fluorescence intensity (a.u.).

With “GTACCTACCAGTAATTAATCAGCAGGCTCACTGTAATCAACGGAGTCACCTAGTGCAG” as the sequence, how does the binding signal read?
Its binding signal is 3470 fluorescence intensity (a.u.).

“AATTCTAATATATTTGATTGTTTCAAAATAAAGTCTTTGCCGGAGTCACCTAGTGCAG” was tested. Which binding signal did it give?
The binding signal was 14700 fluorescence intensity (a.u.).

Which binding signal does the source give for “AGTTAATTAATTAATTAGCTACGTACTCTTGTGCCTCTGTCGGAGTCACCTAGTGCAG” here?
Its binding signal is 54900 fluorescence intensity (a.u.).

How did the binding signal turn out when “TTATGCATTAACAACGTAACTAATTTAATTTGATTAGTTTCGGAGTCACCTAGTGCAG” was run?
Its binding signal is 24000 fluorescence intensity (a.u.).

“TCGGTCTGCAAACAAATTGATTGATTTGTTTTCCTTTTGCCGGAGTCACCTAGTGCAG” was tested. Which binding signal did it give?
Its binding signal is 47100 fluorescence intensity (a.u.).

“AAAATATCAATTGGCCATAATCATTGTAAGCACTATACAGCGGAGTCACCTAGTGCAG” was tested. Which binding signal did it give?
Its binding signal is 7780 fluorescence intensity (a.u.).

With “ATATAATTGATAATAAATCAGGGCATGACATGTCACATATCGGAGTCACCTAGTGCAG” as the sequence, how does the binding signal read?
The binding signal was 56400 fluorescence intensity (a.u.).

Which binding signal does the source give for “TGGGGTATCTAGTCAATCATACAATATTTTGTTTTGCTAACGGAGTCACCTAGTGCAG” here?
The binding signal was 7400 fluorescence intensity (a.u.).

For “TTGATTAGATGCGCTGTGTGGCTTCTTGTTCAGTGACAGGCGGAGTCACCTAGTGCAG”, which binding signal is on record?
The binding signal was 32400 fluorescence intensity (a.u.).

“CACTGCAAATTAGATCTATATATAGTGAAACATTGTGAGACGGAGTCACCTAGTGCAG” was tested. Which binding signal did it give?
Its binding signal is 6780 fluorescence intensity (a.u.).

How did the binding signal turn out when “GGTTCAACGGTACCCTTGATTGCTATAGAGAGTGATATATCGGAGTCACCTAGTGCAG” was run?
The binding signal was 4670 fluorescence intensity (a.u.).

With “AAGCTGAAATTTGTTAGAGTAATAGTTGACACCATTACCACGGAGTCACCTAGTGCAG” as the sequence, how does the binding signal read?
The binding signal was 3160 fluorescence intensity (a.u.).

How did the binding signal turn out when “ATTACTATGATTACTATAATGTACCCTCAAAGCGTGTAGACGGAGTCACCTAGTGCAG” was run?
The binding signal was 7510 fluorescence intensity (a.u.).

Which binding signal does the source give for “TCCGATTGATTACCTTCTATAAATACCTCACCCCACCCCTCGGAGTCACCTAGTGCAG” here?
Its binding signal is 57600 fluorescence intensity (a.u.).

With “AATCAATTTAATAATTGATTAAACAGAGCAAATTTTAGCTCGGAGTCACCTAGTGCAG” as the sequence, how does the binding signal read?
Its binding signal is 65100 fluorescence intensity (a.u.).

How did the binding signal turn out when “CAATGATTGGACTAAAGAAAATGCTAATATTAATGGTATGCGGAGTCACCTAGTGCAG” was run?
The binding signal was 52300 fluorescence intensity (a.u.).

For “TCAAAATCAGTTTGAGTAAATTTTATTTTGGTTCAACTTTCGGAGTCACCTAGTGCAG”, which binding signal is on record?
The binding signal was 6800 fluorescence intensity (a.u.).

Which binding signal does the source give for “TTAGCTATCACAGACACAATCACACAACGATGGTAAAACACGGAGTCACCTAGTGCAG” here?
The binding signal was 6740 fluorescence intensity (a.u.).

How did the binding signal turn out when “GCGGATTAATTACTACTGGGCTGGCATTCTGATCACTTTGCGGAGTCACCTAGTGCAG” was run?
The binding signal was 25400 fluorescence intensity (a.u.).

How did the binding signal turn out when “CATTTGATTGTATTTCCATCTTATTCTTAATCTGTATAAGCGGAGTCACCTAGTGCAG” was run?
Its binding signal is 32100 fluorescence intensity (a.u.).

For “ATTTATGTAATTATCATTTATTTTATTGTAAATTTATTTACGGAGTCACCTAGTGCAG”, which binding signal is on record?
Its binding signal is 16300 fluorescence intensity (a.u.).

“TCCACTCAATCTTCTGTTTCTATTTCCCCGTAATCGAAGCCGGAGTCACCTAGTGCAG” was tested. Which binding signal did it give?
The binding signal was 4630 fluorescence intensity (a.u.).

With “CCTAATTAGTCCATGATTAGTCATAAGTACTACAATAACCCGGAGTCACCTAGTGCAG” as the sequence, how does the binding signal read?
Its binding signal is 33900 fluorescence intensity (a.u.).

How did the binding signal turn out when “TTGACTTAAATTATAATTTTAAACCATATATTATAATTGGCGGAGTCACCTAGTGCAG” was run?
Its binding signal is 31400 fluorescence intensity (a.u.).

Which binding signal does the source give for “TGGAATGATGTGATGGAAAAGTTGAAAGTTTGTGTGTGTACGGAGTCACCTAGTGCAG” here?
The binding signal was 5390 fluorescence intensity (a.u.).

How did the binding signal turn out when “GATTTAATGGATCACCTGCTATTACAGATTCCTTCAGTTGCGGAGTCACCTAGTGCAG” was run?
The binding signal was 4210 fluorescence intensity (a.u.).

“CCCATGTAGATTGGGCCTGCTTAGTGAAGTCTCACGTAGCCGGAGTCACCTAGTGCAG” was tested. Which binding signal did it give?
Its binding signal is 5240 fluorescence intensity (a.u.).

Which binding signal does the source give for “ATATGATAATAATTATTTAAAGAAATAAATTTATTTTGGACGGAGTCACCTAGTGCAG” here?
Its binding signal is 28700 fluorescence intensity (a.u.).

How did the binding signal turn out when “AAAATTGAAATTTTCAACATTAAATTTGGATTAGATTTTGCGGAGTCACCTAGTGCAG” was run?
Its binding signal is 19200 fluorescence intensity (a.u.).

Which binding signal does the source give for “CTATACAACAAATCATTAATTAGGCTCAAAAGAAAGAAAGCGGAGTCACCTAGTGCAG” here?
The binding signal was 11100 fluorescence intensity (a.u.).

“TGGTATATTAATTATTTCCTTTCCTTCCTTTCCCTTCCGACGGAGTCACCTAGTGCAG” was tested. Which binding signal did it give?
The binding signal was 5690 fluorescence intensity (a.u.).

Which binding signal does the source give for “CTGGATGATTGGATTGATTATGGACAGATTTAAATTTGCTCGGAGTCACCTAGTGCAG” here?
The binding signal was 65500 fluorescence intensity (a.u.).

Which binding signal does the source give for “CTTGATGATTAATCAATTCAATCTTGGCTGTCATGAGAGGCGGAGTCACCTAGTGCAG” here?
Its binding signal is 62000 fluorescence intensity (a.u.).

“CCAGATTGAGCTGTTGCGCACCACCATCCTGACCAGCTGCCGGAGTCACCTAGTGCAG” was tested. Which binding signal did it give?
Its binding signal is 17400 fluorescence intensity (a.u.).

How did the binding signal turn out when “GGCAGCAAGACCAATTTTAATTGAAGACCACGGAAGGAGCCGGAGTCACCTAGTGCAG” was run?
Its binding signal is 3450 fluorescence intensity (a.u.).
